Screens: PubChem BioAssay, Broad Institute
Not all results are given here.
aSyn UTR act: Activators working through SNCA 5'UTR binding (MLPCN); activity score, % (tested at 7.5 µM), hits read low; alpha-synuclein 5'UTR reporter, activators screen; 7.1% of 300,000 active; in the data active means activity score below about -60%
Each line names hits and unclear results; the compound was inactive in the other large screens.

CC(C)C(=O)Nc1cccc(NC(=S)NC(=O)c2ccc(Cl)cc2)c1	aSyn UTR act -120
O=C(Nc1nncs1)c1ccc2c(c1)OCO2	aSyn UTR act -83
CN(C)CCCN(C(=O)c1ccc(Br)s1)c1nc2cc3c(cc2s1)OCCO3	aSyn UTR act -69
COc1ccc(C(=O)NOCc2ccccc2)cc1	aSyn UTR act -74
CCOC(=O)c1ccc2[nH]c3c(c2c1)CCCCC3=O	aSyn UTR act -102
O=C(Nc1ccc2c(c1)OCCO2)c1ccc(Br)cc1	aSyn UTR act -78
Cc1c(C(=O)Nc2nc3ccccc3[nH]2)oc2ccc(Br)cc12	aSyn UTR act -157.9
CC(C)(C)c1cnnn1-c1ccc(/C=N/Nc2ccc([N+](=O)[O-])cc2)cc1	aSyn UTR act -95
O=C(O)c1cccc(N/N=C/C2=C(Cl)c3cc(Cl)ccc3SC2)c1	aSyn UTR act -103
CCN(CC)S(=O)(=O)c1cccc(-c2nnc(SCc3nc4ccccc4s3)o2)c1	aSyn UTR act -113
Cn1nccc1C(=O)NC(=S)Nc1sc2c(c1C#N)CCCCC2	aSyn UTR act -148
COc1ccc(N/N=C(C)/C(=N/O)C(=O)Nc2ccccc2)cc1	aSyn UTR act -87
O=C1CC(c2ccc3c(c2)OCO3)Sc2nc3ccccc3n21 (stereo unspecified)	aSyn UTR act -160
COc1ccccc1/C=C1\SC(=O)N(CCC(=O)NNC(=O)c2ccccc2Cl)C1=O	aSyn UTR act -74.4
CC(=O)N1N=C(c2ccc(C)cc2)CC1c1ccco1 (stereo unspecified)	aSyn UTR act -98
Cc1ccc(-c2nnn(CCC(=O)NC(C)(C)C)n2)cc1	aSyn UTR act -80
Cc1cc(C)cc(C(=O)Nc2nc3ccccc3[nH]2)c1	aSyn UTR act -139
CN(C)c1ccc(CC(=O)c2nc3ccccc3s2)cc1	aSyn UTR act -125
Cc1c(C(=S)Nc2ccccc2)cnn1-c1ccccc1	aSyn UTR act -108
CN=c1scc(-c2ccco2)n1/N=C/c1ccc(O)c(O)c1	aSyn UTR act -242
O=C(Nc1cccc(C(F)(F)F)c1)c1scc2c1OCCO2	aSyn UTR act -73.4
CN(C)c1ccc(/C=N\NC(=O)c2cccc3cc[nH]c23)cc1	aSyn UTR act -69
CN1N=C2c3ccccc3CCC2C1c1ccc(F)cc1 (stereo unspecified)	aSyn UTR act -110
Cn1cccc1C(=O)C(=O)Nc1cccc(Cl)c1Cl	aSyn UTR act -148
CC(=O)Nc1ccc(-c2nnc(SCC(=O)Nc3ccc4c(c3)oc3ccccc34)n2C)cc1	aSyn UTR act -92
Cc1ccc(C(=O)OCC(=O)N2CCc3ccccc32)cc1	aSyn UTR act -70
Clc1ccc(-c2cn3c(n2)-c2ccccc2C3)cc1Cl	aSyn UTR act -67
COc1ccc(C(=O)/C=C/c2ccc(C)cc2)c(OC(=O)c2ccc([N+](=O)[O-])cc2)c1	aSyn UTR act -87.0
O=C(CCl)Nc1cc(SCC(O)CO)cc([N+](=O)[O-])c1 (stereo unspecified)	none
CCCCOc1ccc(C(=S)N2CCC(C(N)=O)CC2)cc1	aSyn UTR act -86
CCOc1ccc(OCc2cccc(C(=O)N3CCCCCC3)c2)cc1	none
COc1ccc(C(=O)/C=C2/C(=O)Nc3ccccc32)cc1	aSyn UTR act -98.9
Fc1ccc(NC(=S)Nc2ccc3nccnc3c2)cc1	aSyn UTR act -91
Cc1cccc(NC(=O)c2cc(-c3cc(C)c(C)cc3O)n[nH]2)c1	aSyn UTR act -234
C/C(=N\Nc1ccc([N+](=O)[O-])cc1)c1cccc(N)c1	aSyn UTR act -199
COc1ccc2cc3cc(C(=O)NC(C)C)oc3nc2c1	aSyn UTR act -142.0
O=C(Nc1ccc2oc(-c3cccnc3)nc2c1)c1ccco1	aSyn UTR act -135
CCCCNC(=O)c1cc(-c2ccc3c(c2)OCO3)on1	aSyn UTR act -66
O=C(CCS(=O)(=O)c1cccs1)N1CCCC1	aSyn UTR act -124
COc1ccc(/C=C(\C#N)c2nc3ccc(C)cc3[nH]2)cc1Oc1ccc(C(F)(F)F)cc1[N+](=O)[O-]	aSyn UTR act -85
CC1Cc2nc(SCC(=O)Nc3ccc4c(c3)OCO4)n(Cc3ccccc3)c(=O)c2S1 (stereo unspecified)	aSyn UTR act -94.5
COc1cc(CC(=O)OCC(=O)c2ccc3c(c2)OCCO3)cc(OC)c1OC	none
COc1ccc(-c2cc(C(=O)Nc3cc(C)ccc3O)no2)cc1	aSyn UTR act -132
COc1ccccc1C(=O)Nc1nc2cc3c(cc2s1)OCCO3	aSyn UTR act -63.8
O=C(OCCc1ccccc1)c1cc(O)c(O)c(O)c1	aSyn UTR act -105
CC(=O)Nc1nc(CCC(C)C)cc2c1c(=O)oc1ccccc12	none
CC(=O)c1ccc(NC(=O)CSc2nc(=O)cc(N)n2-c2ccccc2)cc1	aSyn UTR act -143
O=C(NCCc1ccccc1)c1cnc2ccccc2n1	aSyn UTR act -99.2
COc1ccc(C(C#N)=C2C=CC(=NO)C=C2)cc1	aSyn UTR act -148
O=[N+]([O-])c1ccccc1/C=C/c1ccc2ccccc2n1	aSyn UTR act -138
CC(C)Oc1ccc(CSc2ncn[nH]2)cc1	aSyn UTR act -84
CCOC(=O)c1ccc(-c2ccc3[nH]c4ccccc4c(=O)c3c2)cc1F	aSyn UTR act -81
O=C(Nc1ccc(Cl)cn1)Nc1ccccc1Cl	aSyn UTR act -87.0
O=S(=O)(c1ccc(-c2nc3ccccc3s2)cc1)N1CCCC1	aSyn UTR act -118
CCC(Oc1ccccc1)C(=O)N1CCC(C(N)=O)CC1 (stereo unspecified)	aSyn UTR act -71
CC(C)c1ccc(C(=O)N(c2ccccn2)C(C)c2ccco2)cc1 (stereo unspecified)	aSyn UTR act -161
Cc1cc(C)cc(-c2nc(-c3ccncc3)no2)c1	aSyn UTR act -149
C/C(N)=C(/C#N)C(=O)CSc1nc2ccc(C)cc2[nH]1	aSyn UTR act -182.9
CCCCNC(=O)Nc1nc2ccccc2s1	aSyn UTR act -81
CCCOc1ccc(C(=O)NNC(=S)NC(C)=O)cc1	none
Cc1ccc(-c2cn(-c3ccccc3)c(SCC(=O)NC3CCS(=O)(=O)C3)n2)cc1C (stereo unspecified)	aSyn UTR act -143
COc1cccc(/C=N/NC(=O)c2ccoc2C)c1O	aSyn UTR act -71
COc1ccccc1NC(=O)c1coc(=O)c(Br)c1	aSyn UTR act -63
Cc1cc(=O)oc2cc(Nc3ccccc3)ccc12	aSyn UTR act -90
O=C1S/C(=C\c2ccc(N3CCOCC3)o2)C(=O)N1c1ccccc1	aSyn UTR act -96
Cc1ccc(-n2nc3ccc(NC(=O)C(C)C)cc3n2)cc1	aSyn UTR act -137
CCCc1cnc(N2CCN(C(=S)NC)CC2)nc1	aSyn UTR act -110.9
CCC(=O)Nc1cccc(NC(=S)NC(=O)c2ccccc2C)c1	aSyn UTR act -113
Nc1nc(Nc2ccccc2F)sc1C(=O)c1ccccc1	aSyn UTR act -188
CCn1c2ccccc2c2cc(NC(=O)c3cccc(OC)c3)ccc21	aSyn UTR act -180
CCOc1ccc(-c2noc(-c3cccnc3)n2)cc1OC	aSyn UTR act -95
CC(C)(C)OC(=O)COc1ccc(/C=N/NC(=O)CN2CCCCC2)cc1	aSyn UTR act -85.7
Cc1cc(NC(=O)c2cncc(Br)c2)ccc1NC(=O)c1cc2ccccc2o1	none
O=C(Nc1nc2c(s1)COc1ccccc1-2)c1cccs1	aSyn UTR act -104
CCC(=O)Nc1cc(-c2cc3ccccc3oc2=O)ccc1OC	aSyn UTR act -98
CC(=O)NCCN=C(C)c1sc2ccccc2c1O	aSyn UTR act -70.9
Cc1ccc(Nc2nc(/N=C/N(C)C)n[nH]2)cc1C	aSyn UTR act -79.2
Cc1cc2nc(N)sc2cc1C	aSyn UTR act -64
